# This is a sample that favours compounds with a hit; in the whole collection about 19% have one here.
# CHX counter = Cycloheximide Counterscreen for Small Molecule Inhibitors of Shiga Toxin. hit rate 12% among 300,000. cell reporter, cycloheximide protein synthesis inhibition counterscreen. max response, %; in the data active means max response mostly above about 13%, no sharp cut-off; inactive means mostly below about 14%; further: read at 38.3 µM for the half of the compounds with a filed dose
# Shiga inhibitor = A qHTS for Small Molecule Inhibitors of Shiga Toxin | Vero cells, Shiga toxin protein synthesis inhibition reporter | inhibition, % at 38.7 µM | hit rate 9.2% among 290,000 | AID 2315, 2010; in the data active means inhibition mostly above about 28%, no sharp cut-off; inactive means mostly below about 43%
# AMA1-RON2 inh = qHTS for Inhibitors of AMA1-RON; Towards Development of Antimalarial Drug Lead: Primary Screen; AlphaScreen AMA1-biotinylated RON2 peptide binding; Potency, µM (highest dose often 58.2 µM), hits mostly inhibitors; hit rate 0.2% among 360,000; AID 720542, 2013; further: nearly all actives have a fitted effect of over 45% in size
#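 AMA1 (3D7) with his tag at 25 nM final met compounds first, then biotinylated RON2 peptide at 25 nM; detection used donor plus acceptor beads, 10 µg/mL apiece, read by AlphaScreen after 30 min at room temperature.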
# SARS PLpro yeast = qHTS of Yeast-based Assay for SARS-CoV PLP. Potency, µM (doses to about 32.9 µM), usual class: activators. S. cerevisiae expressing SARS-CoV PLpro, growth rescue. hit rate 0.19% among 330,000; calls by dose curve; further: nearly all actives have a fitted effect of over 55% in size
# Pf growth 48h = Primary qHTS for delayed death inhibitors of the malarial parasite plastid, 48 hour incubation; P. falciparum luciferase growth in erythrocytes, 48 h; Potency, µM (doses to about 28.7 µM), actives largely listed as inhibitors; hit rate 5.9% among 310,000
#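 Read-out is firefly luciferase luminescence from an integrated reporter in P. falciparum, so falling signal marks reduced parasite growth. Infected erythrocytes were at 2% hematocrit and 0.1% parasitemia (final) in Albumax-supplemented RPMI 1640.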
# Pf growth 96h = Primary qHTS for delayed death inhibitors of the malarial parasite plastid, 96 hour incubation. P. falciparum luciferase reporter growth, 96 h. Potency, µM (highest dose often 28.7 µM), usual class: inhibitors. hit rate 6.9% among 320,000. AID 504834, 2011
#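 96 h incubation, 37 C, 5% CO2, of luciferase-reporter P. falciparum-infected RBCs (2% hematocrit, 0.05% parasitemia final) with test compounds; endpoint luminescence.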
# Numbers stand for hits; n = inactive; u = inconclusive; x = not tested or not shown; + = active, no number; [ ] = remark or other dose. Unless noted, the call rests on the fitted dose curve; in most records, active means well fitted curve in the direction sought with a large enough effect; inconclusive means small, poorly fitted or top-dose-only effect, or another doubt; inactive means no such curve, though single readings can be large; an effect the other way counts as inactive or inconclusive.
SMILES,CHX counter,Shiga inhibitor,AMA1-RON2 inh,SARS PLpro yeast,Pf growth 48h,Pf growth 96h
COC(=O)c1c(N2C(=O)Nc3ccccc3N2O)sc(C)c1C,n,n,n,n,n,5.2µM
COc1cccc(C(=O)N/N=c2/oc3ccccc3cc2C(N)=O)c1,n,n,n,n,n,n
CC(C)N(Cc1cc2ccccc2[nH]c1=O)C(=O)c1cccnc1,n,n,n,n,n,n
COc1cccc(/C=N/NC(=O)c2ccncc2)c1OC(=O)c1ccc(Br)cc1,n,n,n,n,u,u
COc1ccc(N=Nc2cc(C)ccc2O)cc1,48,82,u,n,n,n
COc1ccccc1NS(=O)(=O)c1cc(NC(=O)CCNC(C)=O)ccc1N1CCCCC1,x,x,n,n,u,10µM
CN(Cc1nc(-c2ccccn2)no1)S(=O)(=O)c1ccccc1,24.1,60.9,n,n,n,n
COCCNc1c(-c2cc3ccc(C)c(C)c3[nH]c2=O)nc2ccccn12,42,63,n,n,n,n
O=C(NCCCn1ccnc1)c1cccc(Cl)c1,n,n,n,n,n[0.00184 µM],n
CC(C)(C)c1cc(NC(=O)C2CCCO2)no1 (stereo not drawn),33,47,n,n,n,n
Cc1cccc(NC(=O)N2CCCCCC2)c1,38.0,55.9,n,n,n,u
Cn1c(Sc2ccc(Cl)cc2)c(C=O)c2ccccc21,n,n,n,n,12µM,u
COC(=O)CCc1sc(Nc2ccccc2)nc1-c1ccc(OC)cc1,23,91,u,n,n,n
O=C1C(=Cc2cccc(F)c2)Cc2ccccc21,x,x,n,x,x,x
CC(C)Oc1ccccc1C1CC(=O)Nc2c1c(=O)n(C)c(=O)n2C (stereo not drawn),n,n,x,n,x,u
NC(=O)C1(c2ccccc2)OC1c1ccccc1 (stereo not drawn),x,x,n,n,n,n
CC(C(=O)N1c2ccccc2Sc2ccccc21)n1nnc(-c2cccs2)n1 (stereo not drawn),n,n,n,n,u,x
CC(C)COCc1ccc(O)c2ncccc12,n,n,n,n,u,n
COc1ccc(NC(=O)Nc2nc3c(s2)CCCC3)cc1,19,n,n,n,n,n
CC(NC(=O)Nc1ccc(Cl)c(Cl)c1)C(c1ccccc1)N1CCOCC1 (stereo not drawn),n,n,n,n,u,5.2µM
CC(C)Sc1nc2c(c(=O)n(C)c(=O)n2C)n1C,n,n,n,n,n,n
Cc1cccc(C(=O)N/N=C/c2ccccn2)c1,25,91,n,n,n,n
O=C(NCCCn1ccnc1)c1ccc(Cl)c(S(=O)(=O)N2CCOCC2)c1,n,n,n,n,n,x
CC(=O)Nc1cccc(NC(=O)COc2ccccc2C)c1,20,33,n,n,n,u
O=C(Nc1ccncc1)c1cc(S(=O)(=O)N2CCOCC2)ccc1Cl,x,x,n,u,u,n
SMILES,CHX counter,Shiga inhibitor,AMA1-RON2 inh,SARS PLpro yeast,Pf growth 48h,Pf growth 96h
CC(C)CN(C(=O)COC(=O)c1ccccc1SCC(=O)N1CCCC1)C1CCS(=O)(=O)C1 (stereo not drawn),x,x,10µM,x,x,x
Cc1ccc(OCC2Cn3c(nc4c3c(=O)[nH]c(=O)n4C)O2)cc1C (stereo not drawn),n,n,n,n,n,n
CN(C)S(=O)(=O)c1ccc(Cl)c(NC(=O)CSc2nc3c(cc2C#N)C(=O)CC(C)(C)C3)c1,n,n,n,n,u,u
COc1cc(-c2nnn(Cc3ccccc3C)n2)cc(OC)c1OC,n,n,n,n,n,n
C[C@H](CO)N1C[C@H](C)[C@@H](CN(C)C(=O)NC2CCCCC2)Oc2c(NC(=O)Nc3ccc(C(F)(F)F)cc3)cccc2C1=O,x,x,n,n,x,x
CCC(CC)C(=O)Nc1nnc(S(=O)(=O)N2c3ccccc3CC2C)s1 (stereo not drawn),n,n,n,n,n,n
O=C(CN1CCN(Cc2ccccc2)CC1)N1CCCc2c1c(=O)oc1ccc(O)cc21,n,n,n,n,2.94µM,n
CC(=O)OCC=C1CCC2C3CC(C)C4=CC(=O)CCC4(C)C3C(O)CC12C (stereo not drawn),x,x,n,x,x,x
O=C(Nc1cccnc1)c1cc(-c2ccccc2O)on1,48,77,n,n,n,n
Cc1c(C)n(C)c2ccc(C(=O)NCCCN3CCN(c4ccc(F)cc4)CC3)cc12,n,n,n,n,u,n
CCCc1cc(=O)n2[nH]c(-c3ccccc3)cc2n1,n,69.7,n,n,n,u
Cc1cnc(C(=O)NCCc2ccc(Cl)cc2)cn1,55,73,n,n,n,n
CSCC[C@H](NC(=O)[C@H](CC(C)C)NC(=O)[C@H](CO)NC(=O)[C@H](CCC(=O)O)NC(=O)[C@H](CC(C)C)NC(=O)[C@H](Cc1ccc(O)cc1)NC(=O)[C@H](CCCCN)NC(=O)[C@H](CCCCN)NC(=O)[C@H](C)NC(=O)[C@H](CO)NC(=O)[C@H](CC(C)C)NC(=O)[C@H](CCC(N)=O)NC(=O)CNC(=O)[C@H](CC(C)C)NC(=O)[C@H](CC(C)C)NC(=O)[C@H](CCCCN)NC(=O)[C@H](CO)NC(=O)[C@H](Cc1ccccc1)NC(=O)[C@H](CC(=O)O)NC(=O)[C@H](CO)NC(=O)[C@@H](NC(=O)[C@H](Cc1ccccc1)NC(=O)[C@@H](NC(=O)CNC(=O)[C@H](CC(=O)O)NC(=O)[C@H](C)NC(=O)[C@@H](N)Cc1cnc[nH]1)C(C)C)[C@@H](C)O)C(N)=O,n,n,x,x,x,x
CCOC(=O)CC(=O)CSc1nc2ccccc2c(=O)n1-c1ccc(C(=O)NCCOC)cc1,n,n,n,n,5.2µM,u
O=C(CNC(=O)C1CC1)Nc1ccc(F)c(F)c1F,x,x,n,n,x,x
O=C(COc1ccc2ccccc2c1Br)N1CCCC1,42,n,n,n,n,u
CC(C)CN1CCC(=O)N(CCOc2ccccc2)CC1,27.8,27.8,n,n,n,n
COc1cccc(-c2ccc(NC(=O)C3CCCN(Cc4cnc(C)n4C)C3)cc2)c1 (stereo not drawn),n,n,n,n,u,n
COc1ccc(CCNc2nc(-c3ccncc3)cs2)cc1OC,n,n,n,n,n,u
CC12C=CC(=O)C=C1CCC1C2C(O)CC2(C)C1CCC2(C)O (stereo not drawn),x,x,n,x,x,x
CN1CCC(OC(=O)c2ccccc2Cl)CC1,n,n,u,n,n,n
FC(F)(F)c1cccc(N2CCCCC2)c1,x,x,n,x,x,x
CCCn1c(SCC(=O)Nc2cccc(C(=O)OC)c2)nnc1-c1cccnc1,n,n,n,n,n,10.4µM
COc1ccc(CC(=O)N2CCC(c3ccccc3)C2)cc1 (stereo not drawn),23.0,56.3,n,n,n,n
C[C@@H]1CN([C@H](C)CO)C(=O)c2cc(C#Cc3ccccc3F)cnc2O[C@@H]1CN(C)S(=O)(=O)c1ccccc1F,x,x,n,x,x,x
CCCOc1ccc(C(=O)N(CC(C)C)c2c(N)n(Cc3ccccc3)c(=O)[nH]c2=O)cc1,x,x,n,n,u,u
O=C(COc1ccc(F)cc1)N1CCCCCCC1,n,n,n,n,n,u
COC(=O)CCCNS(=O)(=O)c1ccc2ccccc2c1,n,n,n,n,n,n
COc1cc(O)sc1C=Nc1ccc(Cl)cc1,31,42,n,n,n,u
CC1CCN(c2ccc(C(=O)NCCc3ccccc3)cn2)CC1,27.3,98.9,n,n,n,n

# Compound activity: PubChem, National Center for Advancing Translational Sciences (NCATS)
